# Paper PMC7862700, “An all-to-all approach to the identification of sequence-specific readers for epigenetic DNA modifications on cytosine”
# Legend:
# Assay in all cases: DAPPL (digital affinity profiling via proximity ligation, sequencing); 10 mM Tris-HCl pH 7.5, 50 mM NaCl, 1 mM DTT, 4% glycerol, room temperature, 30 min; GST-TFs on glutathione beads, 16-mer random dsDNA library, 0.1% formaldehyde crosslink after washing; high values mean tight binding
# FLI1 = target: T1, FLI1 (Homo sapiens, UniProt Q01543 1-452); conditions: protein: recombinant; tags: N-terminal GST; dsDNA, one strand shown
# T1 sequence: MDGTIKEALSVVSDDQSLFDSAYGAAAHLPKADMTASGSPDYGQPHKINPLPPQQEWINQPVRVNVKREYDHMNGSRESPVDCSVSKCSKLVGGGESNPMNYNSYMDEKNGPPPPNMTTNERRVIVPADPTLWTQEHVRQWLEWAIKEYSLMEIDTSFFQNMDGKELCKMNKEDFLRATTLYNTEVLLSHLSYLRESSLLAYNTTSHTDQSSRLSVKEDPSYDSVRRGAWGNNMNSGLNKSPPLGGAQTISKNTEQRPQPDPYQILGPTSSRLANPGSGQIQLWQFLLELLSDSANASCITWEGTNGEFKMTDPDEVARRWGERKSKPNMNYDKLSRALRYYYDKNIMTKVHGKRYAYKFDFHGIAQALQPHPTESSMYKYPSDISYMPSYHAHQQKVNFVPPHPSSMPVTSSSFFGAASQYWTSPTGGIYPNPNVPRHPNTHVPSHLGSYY
# Method in brief: (§1)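 Each value of binding signal is a hexamer's read frequency for a factor divided by the same hexamer's frequency in the tag-only sample. Barcoded, bead-captured GST fusions of human transcription factors made in yeast were pooled with that sample and incubated with 200 nmole of a random double-stranded 16-mer DNA library in Tris/NaCl/DTT/glycerol buffer at room temperature for 30 min. Washing, 0.1% formaldehyde crosslinking, proximity ligation, PCR and Illumina NextSeq500 sequencing followed.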
# ELK1 = target: T2, ELK1 (Homo sapiens, UniProt P19419 1-428); conditions: protein: recombinant; tags: N-terminal GST; dsDNA, one strand shown
# T2 sequence: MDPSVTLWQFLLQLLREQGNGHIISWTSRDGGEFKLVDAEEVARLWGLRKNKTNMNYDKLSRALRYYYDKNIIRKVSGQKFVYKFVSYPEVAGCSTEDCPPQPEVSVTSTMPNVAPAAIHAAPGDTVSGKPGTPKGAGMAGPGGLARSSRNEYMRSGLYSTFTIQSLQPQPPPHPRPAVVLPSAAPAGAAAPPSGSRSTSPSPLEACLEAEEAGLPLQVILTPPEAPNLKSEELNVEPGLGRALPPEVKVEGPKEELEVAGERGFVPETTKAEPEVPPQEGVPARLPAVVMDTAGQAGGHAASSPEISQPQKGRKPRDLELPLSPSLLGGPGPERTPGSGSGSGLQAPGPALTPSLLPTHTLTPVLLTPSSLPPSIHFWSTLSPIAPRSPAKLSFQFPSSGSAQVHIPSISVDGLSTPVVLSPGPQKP
# Method in brief: as §1
# GABPA = target: T3, GABPA (Homo sapiens, UniProt Q06546 1-454); conditions: protein: recombinant; tags: N-terminal GST; dsDNA, one strand shown
# T3 sequence: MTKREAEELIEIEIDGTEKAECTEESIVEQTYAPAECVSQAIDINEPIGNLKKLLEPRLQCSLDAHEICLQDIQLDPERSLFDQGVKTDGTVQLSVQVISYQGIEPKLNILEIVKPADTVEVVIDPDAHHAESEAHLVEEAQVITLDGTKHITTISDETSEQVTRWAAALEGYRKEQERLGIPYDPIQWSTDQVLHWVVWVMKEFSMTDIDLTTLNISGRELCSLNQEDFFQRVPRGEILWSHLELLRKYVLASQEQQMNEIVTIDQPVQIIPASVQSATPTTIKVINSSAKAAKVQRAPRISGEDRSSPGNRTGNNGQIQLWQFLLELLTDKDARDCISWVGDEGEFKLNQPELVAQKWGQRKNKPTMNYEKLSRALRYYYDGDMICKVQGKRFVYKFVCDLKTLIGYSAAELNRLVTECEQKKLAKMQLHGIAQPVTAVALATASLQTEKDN
# Method in brief: as §1
# ERG = target: T4, ERG (Homo sapiens, UniProt P11308 1-479); conditions: protein: recombinant; tags: N-terminal GST; dsDNA, one strand shown
# T4 sequence: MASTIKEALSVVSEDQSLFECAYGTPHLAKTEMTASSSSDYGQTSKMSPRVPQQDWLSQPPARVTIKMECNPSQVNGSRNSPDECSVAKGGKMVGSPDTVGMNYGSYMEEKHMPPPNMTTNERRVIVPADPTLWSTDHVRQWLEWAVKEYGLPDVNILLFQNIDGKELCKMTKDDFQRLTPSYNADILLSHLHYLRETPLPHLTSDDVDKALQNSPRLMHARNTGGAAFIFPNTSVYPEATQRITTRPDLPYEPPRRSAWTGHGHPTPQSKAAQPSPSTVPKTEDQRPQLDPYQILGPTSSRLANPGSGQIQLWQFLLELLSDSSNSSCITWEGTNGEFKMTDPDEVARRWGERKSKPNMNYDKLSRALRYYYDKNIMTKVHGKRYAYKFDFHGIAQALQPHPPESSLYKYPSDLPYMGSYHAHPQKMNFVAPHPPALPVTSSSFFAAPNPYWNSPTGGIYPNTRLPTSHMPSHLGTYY
# Method in brief: as §1
# ELF1 = ELF1 (Homo sapiens, UniProt P32519 1-619); conditions: protein: recombinant; tags: N-terminal GST; dsDNA, one strand shown
# Method in brief: as §1
# EHF = target: T5, EHF (Homo sapiens, UniProt Q9NZC4 1-300); conditions: protein: recombinant; tags: N-terminal GST; dsDNA, one strand shown
# T5 sequence: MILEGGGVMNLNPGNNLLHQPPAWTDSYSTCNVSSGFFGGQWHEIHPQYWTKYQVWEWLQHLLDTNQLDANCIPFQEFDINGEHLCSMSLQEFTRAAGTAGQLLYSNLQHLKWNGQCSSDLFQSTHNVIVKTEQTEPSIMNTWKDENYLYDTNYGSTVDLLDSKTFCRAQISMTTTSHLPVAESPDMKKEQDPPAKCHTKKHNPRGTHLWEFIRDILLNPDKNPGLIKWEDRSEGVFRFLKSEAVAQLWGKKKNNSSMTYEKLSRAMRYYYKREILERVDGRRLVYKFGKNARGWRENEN
# Method in brief: as §1
# SPI1 = SPI1 (Homo sapiens, UniProt P17947 1-270); conditions: protein: recombinant; tags: N-terminal GST; dsDNA, one strand shown
# Method in brief: as §1
# SPIB = SPIB (Homo sapiens, UniProt Q01892 1-262); conditions: protein: recombinant; tags: N-terminal GST; dsDNA, one strand shown
# Method in brief: as §1
# ELK3 = target: T6, ELK3 (Homo sapiens, UniProt P41970 1-407); conditions: protein: recombinant; tags: N-terminal GST; dsDNA, one strand shown
# T6 sequence: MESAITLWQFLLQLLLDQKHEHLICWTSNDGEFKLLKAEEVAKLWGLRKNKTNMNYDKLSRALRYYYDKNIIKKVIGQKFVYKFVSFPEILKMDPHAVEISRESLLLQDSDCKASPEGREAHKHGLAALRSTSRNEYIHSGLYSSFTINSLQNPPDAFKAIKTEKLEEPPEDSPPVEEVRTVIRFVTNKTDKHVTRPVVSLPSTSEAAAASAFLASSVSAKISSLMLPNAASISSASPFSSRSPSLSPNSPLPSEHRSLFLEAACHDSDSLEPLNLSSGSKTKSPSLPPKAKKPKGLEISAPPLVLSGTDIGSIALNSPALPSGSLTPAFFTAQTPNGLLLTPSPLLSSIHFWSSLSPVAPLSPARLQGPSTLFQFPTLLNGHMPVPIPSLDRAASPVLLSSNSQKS
# Method in brief: as §1
# FEV = target: T7, FEV (Homo sapiens, UniProt Q99581 1-238); conditions: protein: recombinant; tags: N-terminal GST; dsDNA, one strand shown
# T7 sequence: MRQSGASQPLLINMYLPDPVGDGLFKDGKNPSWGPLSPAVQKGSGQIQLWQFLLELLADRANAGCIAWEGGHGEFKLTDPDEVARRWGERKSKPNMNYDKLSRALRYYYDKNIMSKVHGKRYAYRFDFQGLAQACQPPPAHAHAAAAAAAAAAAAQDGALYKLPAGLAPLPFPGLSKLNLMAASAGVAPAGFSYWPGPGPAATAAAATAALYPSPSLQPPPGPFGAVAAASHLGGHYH
# Method in brief: as §1
# ETV5 = ETV5 (Homo sapiens, UniProt P41161 1-510); conditions: protein: recombinant; tags: N-terminal GST; dsDNA, one strand shown
# Method in brief: as §1
# HSF1 = HSF1 (Homo sapiens, UniProt Q00613 1-529); conditions: protein: recombinant; tags: N-terminal GST; chain copies: 3; dsDNA, one strand shown
# Method in brief: as §1
# SPIC = target: T8, SPIC (Homo sapiens, UniProt Q8N5J4 1-248); conditions: protein: recombinant; tags: N-terminal GST; dsDNA, one strand shown
# T8 sequence: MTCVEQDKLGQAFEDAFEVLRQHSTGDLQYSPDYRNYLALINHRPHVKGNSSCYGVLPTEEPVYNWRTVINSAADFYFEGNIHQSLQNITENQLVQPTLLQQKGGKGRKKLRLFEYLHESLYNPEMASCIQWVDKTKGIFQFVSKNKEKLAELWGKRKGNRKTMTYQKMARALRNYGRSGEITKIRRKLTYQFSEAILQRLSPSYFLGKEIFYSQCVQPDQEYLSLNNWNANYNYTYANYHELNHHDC
# Method in brief: as §1
# ELF4 = ELF4 (Homo sapiens, UniProt Q99607 1-663); conditions: protein: recombinant; tags: N-terminal GST; dsDNA, one strand shown
# Method in brief: as §1
# ELK4 = target: T9, ELK4 (Homo sapiens, UniProt P28324-2 1-405); conditions: protein: recombinant; tags: N-terminal GST; dsDNA, one strand shown
# T9 sequence: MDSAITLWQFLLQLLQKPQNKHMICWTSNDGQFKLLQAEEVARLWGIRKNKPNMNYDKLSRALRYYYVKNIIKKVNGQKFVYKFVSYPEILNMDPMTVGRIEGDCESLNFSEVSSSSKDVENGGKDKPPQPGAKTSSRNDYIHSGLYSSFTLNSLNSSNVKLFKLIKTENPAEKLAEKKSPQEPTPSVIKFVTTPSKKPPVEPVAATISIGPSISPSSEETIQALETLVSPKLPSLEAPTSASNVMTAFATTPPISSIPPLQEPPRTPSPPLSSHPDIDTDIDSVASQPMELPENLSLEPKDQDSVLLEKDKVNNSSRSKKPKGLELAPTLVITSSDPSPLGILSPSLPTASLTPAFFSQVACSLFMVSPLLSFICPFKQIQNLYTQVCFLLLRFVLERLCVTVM
# Method in brief: as §1
# ETV2 = target: T10, ETV2 (Homo sapiens, UniProt O00321 1-342); conditions: protein: recombinant; tags: N-terminal GST; dsDNA, one strand shown
# T10 sequence: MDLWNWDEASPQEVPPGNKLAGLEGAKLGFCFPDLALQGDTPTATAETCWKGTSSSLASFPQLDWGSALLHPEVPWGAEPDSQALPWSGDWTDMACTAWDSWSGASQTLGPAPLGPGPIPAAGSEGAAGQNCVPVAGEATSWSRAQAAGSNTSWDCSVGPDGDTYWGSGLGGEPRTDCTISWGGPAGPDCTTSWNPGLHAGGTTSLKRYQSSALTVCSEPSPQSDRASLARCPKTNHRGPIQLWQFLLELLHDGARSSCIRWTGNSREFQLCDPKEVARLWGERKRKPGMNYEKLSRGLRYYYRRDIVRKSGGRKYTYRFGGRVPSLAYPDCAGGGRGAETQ
# Method in brief: as §1
# ELF3 = target: T11, ELF3 (Homo sapiens, UniProt P78545 1-371); conditions: protein: recombinant; tags: N-terminal GST; dsDNA, one strand shown
# T11 sequence: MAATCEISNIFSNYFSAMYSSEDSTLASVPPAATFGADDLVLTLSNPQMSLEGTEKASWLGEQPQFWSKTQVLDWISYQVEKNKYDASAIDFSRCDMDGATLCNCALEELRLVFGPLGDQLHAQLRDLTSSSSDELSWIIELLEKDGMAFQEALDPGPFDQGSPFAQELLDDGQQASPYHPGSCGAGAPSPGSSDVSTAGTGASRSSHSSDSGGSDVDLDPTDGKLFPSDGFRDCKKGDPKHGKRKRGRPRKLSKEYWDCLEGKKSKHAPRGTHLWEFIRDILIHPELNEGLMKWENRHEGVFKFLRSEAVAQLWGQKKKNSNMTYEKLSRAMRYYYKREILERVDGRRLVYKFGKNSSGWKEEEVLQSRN
# Method in brief: as §1
# CRX = CRX (Homo sapiens, UniProt O43186 1-299); conditions: protein: recombinant; tags: N-terminal GST; dsDNA, one strand shown
# Method in brief: as §1
# ETV1 = ETV1 (Homo sapiens, UniProt P50549 1-477); conditions: protein: recombinant; tags: N-terminal GST; dsDNA, one strand shown
# Method in brief: as §1
# ELF1, sequence (P32519 whole entry): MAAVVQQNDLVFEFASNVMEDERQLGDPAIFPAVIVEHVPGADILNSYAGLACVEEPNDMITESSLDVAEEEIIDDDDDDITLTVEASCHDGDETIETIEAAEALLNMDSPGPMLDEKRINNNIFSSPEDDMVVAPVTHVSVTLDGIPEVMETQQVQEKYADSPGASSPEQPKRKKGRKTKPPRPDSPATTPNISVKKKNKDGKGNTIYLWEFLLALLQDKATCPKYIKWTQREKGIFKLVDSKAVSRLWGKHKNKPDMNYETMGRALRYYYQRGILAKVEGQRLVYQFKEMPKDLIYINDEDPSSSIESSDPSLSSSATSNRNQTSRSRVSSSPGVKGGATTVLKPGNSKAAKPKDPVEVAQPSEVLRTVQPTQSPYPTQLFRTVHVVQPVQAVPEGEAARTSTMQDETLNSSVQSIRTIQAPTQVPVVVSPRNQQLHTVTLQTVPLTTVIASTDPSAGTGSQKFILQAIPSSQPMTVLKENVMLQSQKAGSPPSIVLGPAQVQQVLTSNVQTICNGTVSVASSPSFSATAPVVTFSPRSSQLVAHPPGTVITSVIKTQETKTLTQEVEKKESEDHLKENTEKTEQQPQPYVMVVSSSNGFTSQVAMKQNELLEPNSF
# ETV1, sequence (P50549 whole entry): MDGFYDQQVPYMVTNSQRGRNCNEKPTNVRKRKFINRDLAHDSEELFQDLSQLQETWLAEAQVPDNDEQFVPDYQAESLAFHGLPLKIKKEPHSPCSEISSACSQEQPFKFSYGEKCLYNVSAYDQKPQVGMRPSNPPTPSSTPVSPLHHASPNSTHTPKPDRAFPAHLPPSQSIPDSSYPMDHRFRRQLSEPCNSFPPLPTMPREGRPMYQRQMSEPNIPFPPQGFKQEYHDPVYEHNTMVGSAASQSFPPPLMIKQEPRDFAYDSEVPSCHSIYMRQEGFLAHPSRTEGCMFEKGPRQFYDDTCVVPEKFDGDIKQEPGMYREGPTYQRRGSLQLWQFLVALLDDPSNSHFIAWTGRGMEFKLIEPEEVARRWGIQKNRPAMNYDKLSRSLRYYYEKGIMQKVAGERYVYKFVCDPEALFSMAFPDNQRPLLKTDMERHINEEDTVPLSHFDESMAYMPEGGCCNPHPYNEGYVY
# ELF4, sequence (Q99607 whole entry): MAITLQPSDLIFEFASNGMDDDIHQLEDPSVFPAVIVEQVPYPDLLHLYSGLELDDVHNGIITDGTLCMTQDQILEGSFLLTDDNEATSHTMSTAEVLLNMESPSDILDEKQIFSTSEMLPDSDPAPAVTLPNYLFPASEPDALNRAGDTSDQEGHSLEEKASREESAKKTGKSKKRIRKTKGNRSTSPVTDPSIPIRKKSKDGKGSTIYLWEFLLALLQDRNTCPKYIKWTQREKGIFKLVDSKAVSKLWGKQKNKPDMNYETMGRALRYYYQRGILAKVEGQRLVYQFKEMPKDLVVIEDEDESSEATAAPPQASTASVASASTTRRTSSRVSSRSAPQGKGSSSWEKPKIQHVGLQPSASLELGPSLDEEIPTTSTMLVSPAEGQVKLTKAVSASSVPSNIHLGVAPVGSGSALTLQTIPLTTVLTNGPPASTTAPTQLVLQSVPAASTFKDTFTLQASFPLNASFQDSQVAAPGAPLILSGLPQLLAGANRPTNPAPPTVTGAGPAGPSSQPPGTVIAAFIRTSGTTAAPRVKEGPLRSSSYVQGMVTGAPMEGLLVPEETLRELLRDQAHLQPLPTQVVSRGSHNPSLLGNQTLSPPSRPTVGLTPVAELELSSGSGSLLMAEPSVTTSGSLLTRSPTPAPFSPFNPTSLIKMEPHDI
# HSF1, sequence (Q00613 whole entry): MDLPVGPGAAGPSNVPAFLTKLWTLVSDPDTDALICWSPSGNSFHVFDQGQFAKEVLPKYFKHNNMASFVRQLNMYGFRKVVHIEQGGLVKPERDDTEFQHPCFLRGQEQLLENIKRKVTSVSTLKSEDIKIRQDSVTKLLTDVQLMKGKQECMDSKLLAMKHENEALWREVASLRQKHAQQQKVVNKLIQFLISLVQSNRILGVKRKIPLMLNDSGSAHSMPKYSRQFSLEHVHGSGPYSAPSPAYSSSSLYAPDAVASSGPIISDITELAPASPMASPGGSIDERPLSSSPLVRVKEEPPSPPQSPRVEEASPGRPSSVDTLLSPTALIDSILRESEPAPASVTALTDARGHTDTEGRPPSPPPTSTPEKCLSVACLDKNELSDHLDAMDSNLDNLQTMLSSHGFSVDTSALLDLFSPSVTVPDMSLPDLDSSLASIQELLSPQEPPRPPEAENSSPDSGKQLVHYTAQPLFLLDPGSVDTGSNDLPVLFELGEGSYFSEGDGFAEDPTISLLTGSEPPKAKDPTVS
# SPIB, sequence (Q01892 whole entry): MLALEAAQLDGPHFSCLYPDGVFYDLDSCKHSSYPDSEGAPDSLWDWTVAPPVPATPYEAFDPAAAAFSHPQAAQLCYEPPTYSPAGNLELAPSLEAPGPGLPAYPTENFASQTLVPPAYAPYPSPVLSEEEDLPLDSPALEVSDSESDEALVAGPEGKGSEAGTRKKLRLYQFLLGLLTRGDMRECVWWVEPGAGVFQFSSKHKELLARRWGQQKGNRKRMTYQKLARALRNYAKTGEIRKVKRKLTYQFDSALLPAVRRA
# CRX, sequence (O43186 whole entry): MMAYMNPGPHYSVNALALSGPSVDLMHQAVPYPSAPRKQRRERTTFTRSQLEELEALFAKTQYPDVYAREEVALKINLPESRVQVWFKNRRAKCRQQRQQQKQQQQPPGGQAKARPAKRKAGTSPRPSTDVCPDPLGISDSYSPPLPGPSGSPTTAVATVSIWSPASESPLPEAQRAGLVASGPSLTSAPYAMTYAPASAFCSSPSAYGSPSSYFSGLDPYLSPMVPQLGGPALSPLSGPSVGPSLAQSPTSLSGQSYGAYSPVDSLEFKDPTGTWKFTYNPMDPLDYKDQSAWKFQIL
# ETV5, sequence (P41161 whole entry): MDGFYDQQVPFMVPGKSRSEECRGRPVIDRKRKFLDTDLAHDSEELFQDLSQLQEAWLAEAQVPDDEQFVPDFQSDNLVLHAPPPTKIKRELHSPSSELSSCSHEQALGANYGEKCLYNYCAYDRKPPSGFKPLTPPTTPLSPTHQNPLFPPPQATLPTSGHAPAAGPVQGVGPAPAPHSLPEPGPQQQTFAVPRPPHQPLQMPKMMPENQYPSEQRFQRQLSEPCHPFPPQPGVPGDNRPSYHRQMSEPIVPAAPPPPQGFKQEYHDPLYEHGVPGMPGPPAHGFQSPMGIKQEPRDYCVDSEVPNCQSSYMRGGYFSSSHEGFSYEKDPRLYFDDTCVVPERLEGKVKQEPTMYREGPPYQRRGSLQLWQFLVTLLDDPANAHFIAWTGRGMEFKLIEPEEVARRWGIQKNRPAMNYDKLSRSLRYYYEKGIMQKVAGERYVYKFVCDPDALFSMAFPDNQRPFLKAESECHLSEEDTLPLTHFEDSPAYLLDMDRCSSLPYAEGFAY
sequence,measurement,setting,value
TTCGAA,binding signal,FLI1,"1.14 fold enrichment (6-mer frequency, TF over GST control)"
same,binding signal,ELK1,"1.2 fold enrichment (6-mer frequency, TF over GST control)"
same,binding signal,GABPA,"1.19 fold enrichment (6-mer frequency, TF over GST control)"
same,binding signal,ERG,"1.19 fold enrichment (6-mer frequency, TF over GST control)"
same,binding signal,ELF1,"1.28 fold enrichment (6-mer frequency, TF over GST control)"
same,binding signal,EHF,"1.12 fold enrichment (6-mer frequency, TF over GST control)"
same,binding signal,SPI1,"1.14 fold enrichment (6-mer frequency, TF over GST control)"
same,binding signal,SPIB,"1.12 fold enrichment (6-mer frequency, TF over GST control)"
same,binding signal,ELK3,"1.33 fold enrichment (6-mer frequency, TF over GST control)"
same,binding signal,FEV,"1.13 fold enrichment (6-mer frequency, TF over GST control)"
same,binding signal,ETV5,"1.18 fold enrichment (6-mer frequency, TF over GST control)"
same,binding signal,HSF1,"1.93 fold enrichment (6-mer frequency, TF over GST control)"
same,binding signal,SPIC,"1.18 fold enrichment (6-mer frequency, TF over GST control)"
same,binding signal,ELF4,"1.26 fold enrichment (6-mer frequency, TF over GST control)"
same,binding signal,ELK4,"1.2 fold enrichment (6-mer frequency, TF over GST control)"
same,binding signal,ETV2,"1.16 fold enrichment (6-mer frequency, TF over GST control)"
same,binding signal,ELF3,"1.24 fold enrichment (6-mer frequency, TF over GST control)"
same,binding signal,CRX,"1.3 fold enrichment (6-mer frequency, TF over GST control)"
same,binding signal,ETV1,"1.1 fold enrichment (6-mer frequency, TF over GST control)"
